Screening data from PubChem BioAssay.
RAD52 inh: RAD52 (human) annealing inhibition | recombinant RAD52 DNA annealing, FRET fluorescence | inhibition, % at 18.7 µM | 360,000 tested, 0.46% active | AID 651710;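 active means every replicate showing at least 50% inhibition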
Target sequence (P43351 whole entry, looked up): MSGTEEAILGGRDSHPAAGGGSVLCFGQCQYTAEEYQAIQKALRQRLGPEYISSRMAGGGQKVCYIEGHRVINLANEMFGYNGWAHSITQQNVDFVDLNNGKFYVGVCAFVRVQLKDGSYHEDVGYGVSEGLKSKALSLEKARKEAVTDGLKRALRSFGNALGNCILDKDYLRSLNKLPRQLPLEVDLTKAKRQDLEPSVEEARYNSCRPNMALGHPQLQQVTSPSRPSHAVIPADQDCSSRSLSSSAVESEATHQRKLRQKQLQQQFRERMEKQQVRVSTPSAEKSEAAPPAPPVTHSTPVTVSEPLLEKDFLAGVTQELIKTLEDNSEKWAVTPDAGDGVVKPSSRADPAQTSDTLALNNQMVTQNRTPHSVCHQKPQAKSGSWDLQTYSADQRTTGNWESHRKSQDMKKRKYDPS
CASP6 VEID inh: caspase-6 (human) enzyme inhibition; purified caspase-6, Z-VEID-R110 cleavage fluorescence; AID 686996; inhibition, % at 12.5 µM; 350,000 tested, 0.53% active;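 active means mean inhibition across replicates at least about 35%, with every replicate also reaching that limit, limit read from the data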;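 further: 0% = median of neutral control wells and 100% = no fluorescence left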
miR122 inh: blocks miR-122 activity in Huh7 sensor cells. Huh7 miR-122 Renilla luciferase sensor, 48 h; neutral wells = 0, positive control = 100. activation (reporter increase), % at 12.5 µM. 340,000 tested, 0.3% active. AID 602342;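 active means mean replicate activation score at least 90 and every replicate individually at or above 90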;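 further: higher luciferase means less miR-122 activity so hits act as miR-122 inhibitors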
NSD2 HMT inh: NSD2 (human) methyltransferase inhibition. O96028. 310,000 tested, 0.54% active. inhibition, % at 12.5 µM. NSD2 peptide methylation, AlphaScreen, 120 min; in the data active means inhibition above about 50%
AF4-AF9 inh: MLL-AF4/AF9 protein interaction inhibition. P42568. AlphaScreen, biotin-AF4 peptide binding to FLAG-AF9. inhibition, % at 10 µM. 350,000 tested, 0.47% active;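 active means every replicate reaching a set inhibition limit, whatever the replicate mean, cut at about 25% in these data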;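 further: 0% = plate neutral control median and 100% = total signal loss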
miR-27b select: alters miR-27b levels in Huh7 cells, selectivity for miR-122 inhibitors | shares compounds with miR122 inh | Huh7 miR-27b levels, qRT-PCR, 48 h | relative miR-27b level (unnormalised ratio), ratio at 35 µM | 35 tested, under 10 active;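 active means compounds lowering miR-27b whose fitted half-maximal dose is at most twice their top tested dose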
AlphaScreen intf: counter-screen: AlphaScreen signal interference | signal luminescence | AID 720494 | AC50, µM (highest dose often 12 µM), without a hit: top-dose activity change, negative = inhibition | shares compounds with AF4-AF9 inh | 530 tested, 45% active; cut-off not given, nearly all actives have AC50 up to about 14 µM
Active calls of the source: *; [ ] = dose if it differs, or a comment. In the library only some 1.5% were active in any assay of this set; here they are far more common.

Cc1ccc(S(=O)(=O)c2cccc(S(=O)(=O)N3CCOCC3)c2)cc1S(=O)(=O)N1CCOCC1 was read as miR122 inh -0.5 and NSD2 HMT inh -2.1.
O=C(Nc1ccc(N2CCOCC2)c(S(=O)(=O)Nc2cc(Cl)ccc2Cl)c1)c1cccnc1 was read as RAD52 inh -39.9, CASP6 VEID inh 1.8, miR122 inh 325.0*, NSD2 HMT inh 3.2, AF4-AF9 inh -1.7 and miR-27b select 0.988.
`Cc1cccc(NS(=O)(=O)c2cc3c(cc2C)NC(=O)CO3)c1` gave RAD52 inh -6.1, CASP6 VEID inh -2.6, miR122 inh 107.1*, AF4-AF9 inh 1.9 and miR-27b select 0.687.
Screening CCCc1cn([C@@H]2C[C@@H]3O[C@H](CO)CC[C@@H]3O[C@@H]2CCc2ccc(-c3cccc(OC)c3)cc2)nn1 returned RAD52 inh 9.0, CASP6 VEID inh 1.6 and AF4-AF9 inh -1.7.
CCOc1ccc(C)cc1S(=O)(=O)NC1CCCCC1 was read as miR122 inh 282.6*, NSD2 HMT inh -2.8 and miR-27b select 0.52.
`O=[N+]([O-])c1ccc(/C=N/Nc2ccnc3cc(Cl)ccc23)o1` gave RAD52 inh -10.5, CASP6 VEID inh 2.0, miR122 inh 6.7, NSD2 HMT inh 11.4, AF4-AF9 inh 27.6* and AlphaScreen intf -29.0%.
For Cc1ccc(S(=O)(=O)Nc2ccc3c4c(cccc24)CC3)c(C)c1 the results were miR122 inh 198.4*, NSD2 HMT inh 0.8 and miR-27b select 0.651.
`Cc1cc(N2CCOCC2)nc2ccc(NC(=S)NCCC(C)C)cc12` gave RAD52 inh 4.4, CASP6 VEID inh 2.8, NSD2 HMT inh -3.5 and AF4-AF9 inh 7.6.
For Cc1cccc(S(=O)(=O)N2C[C@H](O)COC[C@@H]3O[C@H](CC(=O)N4CCN(C)CC4)CC[C@H]32)c1 the results were RAD52 inh 13.4, CASP6 VEID inh -0.8, miR122 inh 2.9[16.7 µM] and AF4-AF9 inh -23.5.
Screening CC(C)C(=O)Nc1ccc2c(c1)C(=O)N(C)[C@H]1CC[C@H](CC(=O)NCc3ccccc3F)O[C@H]1CO2 returned miR122 inh -20.0[16.7 µM].
`COc1ccc(N(Cc2ccccc2)S(=O)(=O)c2cccc(C(=O)NC3=NCCS3)c2)cc1` gave miR122 inh 118.8* and NSD2 HMT inh -0.4.
Screening Cc1ccc(C)c(S(=O)(=O)Nc2ccc3cn[nH]c3c2)c1 returned RAD52 inh -11.3, CASP6 VEID inh 5.2, miR122 inh 153.2*, NSD2 HMT inh -0.2, AF4-AF9 inh 0.8 and miR-27b select 1.26.
For Cc1cc(C(C)(C)C)cc(S(=O)(=O)NCCO)c1C the results were miR122 inh 93.4*, NSD2 HMT inh 0.0 and miR-27b select 0.935.
`CCN1[C@@H]2c3ccc(-c4cccnc4)c(=O)n3C[C@@H]2[C@@H](CO)[C@@H]1C(=O)NC1CCCCC1` gave RAD52 inh 7.1, CASP6 VEID inh 1.9, miR122 inh 3.0[16.7 µM] and AF4-AF9 inh 2.3.
`CCOc1ccccc1N1CCN(C(=O)c2cccc(-c3ccc(O)cc3)c2)CC1` gave RAD52 inh -3.4, CASP6 VEID inh -5.5, miR122 inh 156.3*, NSD2 HMT inh 5.4 and miR-27b select 0.836.
For Nc1c(S(=O)(=O)c2cccs2)c2nc3ccccc3nc2n1Cc1ccccc1 the results were miR122 inh 321.1*, NSD2 HMT inh 3.6 and miR-27b select 0.432.
Screening CCN(CC)c1ccc(Nc2nc(Cl)ncc2Br)cc1 returned RAD52 inh -0.1, CASP6 VEID inh 2.0, miR122 inh 3.5, NSD2 HMT inh 24.8 and AF4-AF9 inh 27.1*.
Screening CCCC(=O)Nc1ccc2c(c1)OC[C@H](C)N(CCC)C[C@@H](C)[C@H](OC)CN(C)C2=O returned RAD52 inh -3.7, CASP6 VEID inh -1.8 and AF4-AF9 inh -3.3.
Screening CCCCCCOC(=O)C[N+](C)(C)CCOC1CC2CCC1(C)C2(C)C (configuration not stated) returned miR122 inh 6.2 and NSD2 HMT inh -2.5.
C[C@H](CO)N1C[C@H](C)[C@H](CN(C)S(=O)(=O)c2ccc(F)cc2)Oc2ccc(NC(=O)Cc3ccccc3)cc2C1=O was read as RAD52 inh -9.9, CASP6 VEID inh 1.8, miR122 inh -4.0[16.7 µM] and AF4-AF9 inh -1.0.
For C[C@@H]1CN([C@H](C)CO)C(=O)Cc2cc(NC(=O)Nc3ccccc3)ccc2O[C@@H]1CN(C)C(=O)NC1CCCCC1 the results were RAD52 inh 2.3, CASP6 VEID inh 3.6, miR122 inh 0.1[16.7 µM] and AF4-AF9 inh -0.6.
Screening COc1cc(C)c(C(C)C)cc1S(=O)(=O)n1cnc(C)c1 returned RAD52 inh -7.1, CASP6 VEID inh 4.1, miR122 inh 152.2*, AF4-AF9 inh -0.1 and miR-27b select 0.91.
`C#CCOCCOCCOCCNc1nc(N2CCN(C(=O)[C@H](CCC(=O)O)n3cc([C@@H](N)CCCCN)nn3)CC2)nc(N2CCN(C(=O)[C@H](CCC(=O)O)n3cc([C@@H](N)CCCCN)nn3)CC2)n1` gave RAD52 inh 0.2, CASP6 VEID inh -86.6 and AF4-AF9 inh -2.9.
For CN1C(=O)c2cccc3c(S(=O)(=O)NCCc4ccccc4)ccc1c23 the results were RAD52 inh -15.5, CASP6 VEID inh -1.7, miR122 inh 117.1*, NSD2 HMT inh -17.2, AF4-AF9 inh -2.5 and miR-27b select 0.643.
C/C=C/c1ccc2c(c1)O[C@@H](CN(C)C(=O)C1CCOCC1)[C@@H](C)CN([C@@H](C)CO)S2(=O)=O was read as RAD52 inh 4.0, CASP6 VEID inh 1.4, miR122 inh -4.1[16.7 µM] and AF4-AF9 inh -0.5.
For Cc1noc(C)c1NC(=O)Nc1ccc2c(c1)C(=O)N([C@H](C)CO)C[C@@H](C)[C@H](CN(C)C(=O)Nc1ccccc1)O2 the results were miR122 inh 3.2[16.7 µM].
For Cc1cc(C)c(C)c(S(=O)(=O)NC2CCCCC2)c1C the results were RAD52 inh -26.3, CASP6 VEID inh -3.6, miR122 inh 92.9*, NSD2 HMT inh -2.8, AF4-AF9 inh -1.3 and miR-27b select 0.681.
C[C@@H]1CN([C@H](C)CO)C(=O)c2cc(-c3ccc(F)cc3)cnc2O[C@H]1CN(C)Cc1cncnc1 was read as RAD52 inh 20.9, CASP6 VEID inh 0.9, miR122 inh 71.0[16.7 µM] and AF4-AF9 inh -4.9.
For C/C=C/c1ccc2c(c1)O[C@H](CN(C)Cc1cccnc1)[C@@H](C)CN([C@H](C)CO)S2(=O)=O the results were RAD52 inh -1.8, CASP6 VEID inh 0.1, miR122 inh 29.8[16.7 µM] and AF4-AF9 inh 2.4.
`CCNC(=O)C[C@@H]1CC[C@@H]2[C@@H](COc3ccc(NS(=O)(=O)c4ccccc4C)cc3C(=O)N2C)O1` gave RAD52 inh 2.2, CASP6 VEID inh 1.9, miR122 inh 11.4[16.7 µM] and AF4-AF9 inh -2.3.
Screening COc1ccc(C)cc1NS(=O)(=O)c1ccc2c(c1)N(C)CCO2 returned RAD52 inh -4.7, CASP6 VEID inh 3.1, miR122 inh 148.9*, NSD2 HMT inh 27.3, AF4-AF9 inh 6.7 and miR-27b select 1.23.
For Cc1cc(Cl)c(Cl)cc1S(=O)(=O)NCCCn1ccnc1 the results were RAD52 inh -2.3, CASP6 VEID inh -10.5, miR122 inh 132.0*, NSD2 HMT inh -1.5, AF4-AF9 inh 3.7 and miR-27b select 0.869.
